Paper PMC7862700, “An all-to-all approach to the identification of sequence-specific readers for epigenetic DNA modifications on cytosine”

How the values were obtained:
Experiment in all cases: DAPPL (digital affinity profiling via proximity ligation, sequencing); 10 mM Tris-HCl pH 7.5, 50 mM NaCl, 1 mM DTT, 4% glycerol, room temperature, 30 min; GST-TFs on glutathione beads, 16-mer random dsDNA library, 0.1% formaldehyde crosslink after washing; high values mean tight binding
FLI1 = target: T1, FLI1 (Homo sapiens, UniProt Q01543 1-452); settings: protein: recombinant; tags: N-terminal GST; dsDNA, one strand shown
T1 sequence: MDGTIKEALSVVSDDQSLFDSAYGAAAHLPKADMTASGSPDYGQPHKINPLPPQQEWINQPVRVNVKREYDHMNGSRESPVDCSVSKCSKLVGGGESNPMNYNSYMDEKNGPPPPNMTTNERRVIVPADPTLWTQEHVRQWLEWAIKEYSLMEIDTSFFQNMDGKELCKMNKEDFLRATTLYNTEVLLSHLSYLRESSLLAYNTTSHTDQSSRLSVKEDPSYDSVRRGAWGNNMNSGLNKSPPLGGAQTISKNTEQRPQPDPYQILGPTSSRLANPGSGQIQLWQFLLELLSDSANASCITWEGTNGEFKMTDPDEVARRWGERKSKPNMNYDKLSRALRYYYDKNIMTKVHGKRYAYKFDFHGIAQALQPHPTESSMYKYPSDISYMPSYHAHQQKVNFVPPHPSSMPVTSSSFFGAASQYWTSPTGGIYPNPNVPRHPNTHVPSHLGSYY
How it was run: (§1)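 The binding signal reported is, for every hexamer, its read frequency for a factor over its read frequency for the tag-only sample. Reads came from pools of yeast-expressed, GST-fused human transcription factors on glutathione beads, barcoded with DNA and mixed with that sample, which were incubated with 200 nmole of a random double-stranded 16-mer DNA library in Tris/NaCl/DTT/glycerol buffer at room temperature for 30 min. After washing, the pools were crosslinked with 0.1% formaldehyde, proximity-ligated with BsaI/T4 ligase for 1 h at 37 °C, PCR-amplified and sequenced on an Illumina NextSeq500.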

ELK1 = target: T2, ELK1 (Homo sapiens, UniProt P19419 1-428); settings: protein: recombinant; tags: N-terminal GST; dsDNA, one strand shown
T2 sequence: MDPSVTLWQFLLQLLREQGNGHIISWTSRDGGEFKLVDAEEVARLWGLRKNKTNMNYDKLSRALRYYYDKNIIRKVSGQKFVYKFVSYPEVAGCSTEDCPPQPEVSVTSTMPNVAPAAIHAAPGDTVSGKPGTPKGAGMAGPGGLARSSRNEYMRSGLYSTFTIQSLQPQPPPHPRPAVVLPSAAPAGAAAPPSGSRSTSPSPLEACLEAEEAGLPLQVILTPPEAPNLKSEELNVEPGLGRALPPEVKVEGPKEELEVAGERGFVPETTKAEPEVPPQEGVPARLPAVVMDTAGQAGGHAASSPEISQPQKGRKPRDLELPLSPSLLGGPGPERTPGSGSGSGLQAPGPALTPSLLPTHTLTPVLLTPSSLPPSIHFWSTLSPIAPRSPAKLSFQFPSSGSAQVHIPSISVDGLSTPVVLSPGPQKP
How it was run: as §1

GABPA = target: T3, GABPA (Homo sapiens, UniProt Q06546 1-454); settings: protein: recombinant; tags: N-terminal GST; dsDNA, one strand shown
T3 sequence: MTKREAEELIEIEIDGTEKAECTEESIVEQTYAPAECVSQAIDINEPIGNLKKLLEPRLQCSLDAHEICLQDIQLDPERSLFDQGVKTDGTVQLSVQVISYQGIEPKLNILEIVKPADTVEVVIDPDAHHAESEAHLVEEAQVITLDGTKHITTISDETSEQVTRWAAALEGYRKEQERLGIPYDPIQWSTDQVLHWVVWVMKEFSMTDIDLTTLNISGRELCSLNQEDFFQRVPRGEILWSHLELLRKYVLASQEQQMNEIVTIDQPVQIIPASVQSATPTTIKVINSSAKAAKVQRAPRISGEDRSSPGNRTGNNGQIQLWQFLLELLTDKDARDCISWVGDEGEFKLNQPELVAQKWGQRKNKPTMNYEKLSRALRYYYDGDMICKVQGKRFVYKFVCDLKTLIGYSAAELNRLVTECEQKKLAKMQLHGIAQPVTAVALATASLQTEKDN
How it was run: as §1

ERG = target: T4, ERG (Homo sapiens, UniProt P11308 1-479); settings: protein: recombinant; tags: N-terminal GST; dsDNA, one strand shown
T4 sequence: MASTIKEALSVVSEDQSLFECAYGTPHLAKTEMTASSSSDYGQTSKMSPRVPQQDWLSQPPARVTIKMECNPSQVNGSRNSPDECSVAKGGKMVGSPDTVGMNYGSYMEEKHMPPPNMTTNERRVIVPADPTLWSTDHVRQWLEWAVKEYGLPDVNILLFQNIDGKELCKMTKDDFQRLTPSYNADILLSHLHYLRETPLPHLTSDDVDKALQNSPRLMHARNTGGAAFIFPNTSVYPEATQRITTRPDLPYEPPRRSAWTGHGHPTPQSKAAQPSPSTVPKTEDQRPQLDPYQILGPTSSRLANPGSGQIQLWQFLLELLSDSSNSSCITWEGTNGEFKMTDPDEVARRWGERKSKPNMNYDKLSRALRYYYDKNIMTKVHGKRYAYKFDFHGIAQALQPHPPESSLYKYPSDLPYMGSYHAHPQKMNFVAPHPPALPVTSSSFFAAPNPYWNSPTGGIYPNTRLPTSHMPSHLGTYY
How it was run: as §1

ELF1 = ELF1 (Homo sapiens, UniProt P32519 1-619); settings: protein: recombinant; tags: N-terminal GST; dsDNA, one strand shown
How it was run: as §1

EHF = target: T5, EHF (Homo sapiens, UniProt Q9NZC4 1-300); settings: protein: recombinant; tags: N-terminal GST; dsDNA, one strand shown
T5 sequence: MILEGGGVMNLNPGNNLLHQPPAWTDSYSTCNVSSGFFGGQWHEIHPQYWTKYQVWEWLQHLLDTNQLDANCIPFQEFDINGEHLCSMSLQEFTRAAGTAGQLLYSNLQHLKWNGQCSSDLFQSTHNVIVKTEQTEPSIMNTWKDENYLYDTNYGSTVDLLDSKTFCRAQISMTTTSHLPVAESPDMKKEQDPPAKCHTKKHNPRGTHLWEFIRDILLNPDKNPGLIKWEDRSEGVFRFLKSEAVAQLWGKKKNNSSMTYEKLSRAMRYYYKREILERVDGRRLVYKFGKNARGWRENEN
How it was run: as §1

SPI1 = SPI1 (Homo sapiens, UniProt P17947 1-270); settings: protein: recombinant; tags: N-terminal GST; dsDNA, one strand shown
How it was run: as §1

SPIB = SPIB (Homo sapiens, UniProt Q01892 1-262); settings: protein: recombinant; tags: N-terminal GST; dsDNA, one strand shown
How it was run: as §1

ELK3 = target: T6, ELK3 (Homo sapiens, UniProt P41970 1-407); settings: protein: recombinant; tags: N-terminal GST; dsDNA, one strand shown
T6 sequence: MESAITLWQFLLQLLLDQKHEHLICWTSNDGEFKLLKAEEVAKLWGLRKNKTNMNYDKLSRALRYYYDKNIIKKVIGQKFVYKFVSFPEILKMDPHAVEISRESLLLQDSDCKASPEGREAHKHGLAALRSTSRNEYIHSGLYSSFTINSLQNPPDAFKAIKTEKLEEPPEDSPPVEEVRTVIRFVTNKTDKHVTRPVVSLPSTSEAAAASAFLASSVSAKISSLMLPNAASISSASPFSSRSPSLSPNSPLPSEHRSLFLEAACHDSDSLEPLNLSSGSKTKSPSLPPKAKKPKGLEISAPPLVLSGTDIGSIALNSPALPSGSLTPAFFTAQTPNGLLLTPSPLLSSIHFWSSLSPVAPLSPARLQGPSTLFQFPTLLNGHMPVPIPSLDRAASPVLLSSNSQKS
How it was run: as §1

FEV = target: T7, FEV (Homo sapiens, UniProt Q99581 1-238); settings: protein: recombinant; tags: N-terminal GST; dsDNA, one strand shown
T7 sequence: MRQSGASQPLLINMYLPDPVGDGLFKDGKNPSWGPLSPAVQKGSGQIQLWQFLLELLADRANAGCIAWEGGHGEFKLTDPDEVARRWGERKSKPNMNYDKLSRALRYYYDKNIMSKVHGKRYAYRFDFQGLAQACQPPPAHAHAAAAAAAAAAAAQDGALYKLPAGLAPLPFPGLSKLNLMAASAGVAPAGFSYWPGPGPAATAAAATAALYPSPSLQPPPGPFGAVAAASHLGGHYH
How it was run: as §1

ETV5 = ETV5 (Homo sapiens, UniProt P41161 1-510); settings: protein: recombinant; tags: N-terminal GST; dsDNA, one strand shown
How it was run: as §1

HSF1 = HSF1 (Homo sapiens, UniProt Q00613 1-529); settings: protein: recombinant; tags: N-terminal GST; chain copies: 3; dsDNA, one strand shown
How it was run: as §1

SPIC = target: T8, SPIC (Homo sapiens, UniProt Q8N5J4 1-248); settings: protein: recombinant; tags: N-terminal GST; dsDNA, one strand shown
T8 sequence: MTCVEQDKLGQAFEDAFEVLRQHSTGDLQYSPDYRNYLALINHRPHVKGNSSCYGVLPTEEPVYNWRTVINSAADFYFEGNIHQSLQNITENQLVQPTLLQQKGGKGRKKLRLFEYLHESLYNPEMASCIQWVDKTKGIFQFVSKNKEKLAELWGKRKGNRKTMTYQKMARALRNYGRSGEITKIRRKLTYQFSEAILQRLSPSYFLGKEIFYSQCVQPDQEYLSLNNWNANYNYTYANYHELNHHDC
How it was run: as §1

ELF4 = ELF4 (Homo sapiens, UniProt Q99607 1-663); settings: protein: recombinant; tags: N-terminal GST; dsDNA, one strand shown
How it was run: as §1

ELK4 = target: T9, ELK4 (Homo sapiens, UniProt P28324-2 1-405); settings: protein: recombinant; tags: N-terminal GST; dsDNA, one strand shown
T9 sequence: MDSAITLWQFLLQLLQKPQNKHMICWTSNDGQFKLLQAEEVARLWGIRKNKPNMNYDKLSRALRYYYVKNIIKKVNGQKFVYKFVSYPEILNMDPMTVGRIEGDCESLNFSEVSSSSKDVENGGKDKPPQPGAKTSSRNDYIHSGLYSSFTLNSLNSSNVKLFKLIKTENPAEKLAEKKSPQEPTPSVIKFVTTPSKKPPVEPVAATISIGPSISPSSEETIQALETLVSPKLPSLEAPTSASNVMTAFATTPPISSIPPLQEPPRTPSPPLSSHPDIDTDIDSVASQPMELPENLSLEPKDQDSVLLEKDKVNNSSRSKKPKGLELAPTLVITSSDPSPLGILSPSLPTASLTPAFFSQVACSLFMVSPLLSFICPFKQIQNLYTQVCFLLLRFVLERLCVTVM
How it was run: as §1

ETV2 = target: T10, ETV2 (Homo sapiens, UniProt O00321 1-342); settings: protein: recombinant; tags: N-terminal GST; dsDNA, one strand shown
T10 sequence: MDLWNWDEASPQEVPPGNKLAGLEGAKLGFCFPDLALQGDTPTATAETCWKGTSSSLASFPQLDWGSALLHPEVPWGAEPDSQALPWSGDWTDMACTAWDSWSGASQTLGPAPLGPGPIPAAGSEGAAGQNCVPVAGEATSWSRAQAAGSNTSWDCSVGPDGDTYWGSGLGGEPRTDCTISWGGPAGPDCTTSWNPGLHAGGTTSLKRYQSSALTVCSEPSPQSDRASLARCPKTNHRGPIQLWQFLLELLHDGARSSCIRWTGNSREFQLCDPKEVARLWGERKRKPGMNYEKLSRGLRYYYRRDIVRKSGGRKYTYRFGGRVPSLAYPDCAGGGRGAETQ
How it was run: as §1

ELF3 = target: T11, ELF3 (Homo sapiens, UniProt P78545 1-371); settings: protein: recombinant; tags: N-terminal GST; dsDNA, one strand shown
T11 sequence: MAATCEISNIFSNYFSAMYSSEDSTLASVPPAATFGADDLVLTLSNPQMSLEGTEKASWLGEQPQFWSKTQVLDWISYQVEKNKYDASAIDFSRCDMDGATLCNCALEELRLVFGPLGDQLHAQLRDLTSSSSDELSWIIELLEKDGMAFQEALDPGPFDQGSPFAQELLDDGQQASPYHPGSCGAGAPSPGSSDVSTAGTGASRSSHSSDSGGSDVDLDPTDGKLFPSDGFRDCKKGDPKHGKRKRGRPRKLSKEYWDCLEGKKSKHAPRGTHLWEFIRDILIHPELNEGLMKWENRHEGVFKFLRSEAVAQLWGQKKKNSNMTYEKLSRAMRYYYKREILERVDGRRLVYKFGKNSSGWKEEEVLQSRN
How it was run: as §1

ETV1 = ETV1 (Homo sapiens, UniProt P50549 1-477); settings: protein: recombinant; tags: N-terminal GST; dsDNA, one strand shown
How it was run: as §1

Sequence of ETV5 (P41161 whole entry): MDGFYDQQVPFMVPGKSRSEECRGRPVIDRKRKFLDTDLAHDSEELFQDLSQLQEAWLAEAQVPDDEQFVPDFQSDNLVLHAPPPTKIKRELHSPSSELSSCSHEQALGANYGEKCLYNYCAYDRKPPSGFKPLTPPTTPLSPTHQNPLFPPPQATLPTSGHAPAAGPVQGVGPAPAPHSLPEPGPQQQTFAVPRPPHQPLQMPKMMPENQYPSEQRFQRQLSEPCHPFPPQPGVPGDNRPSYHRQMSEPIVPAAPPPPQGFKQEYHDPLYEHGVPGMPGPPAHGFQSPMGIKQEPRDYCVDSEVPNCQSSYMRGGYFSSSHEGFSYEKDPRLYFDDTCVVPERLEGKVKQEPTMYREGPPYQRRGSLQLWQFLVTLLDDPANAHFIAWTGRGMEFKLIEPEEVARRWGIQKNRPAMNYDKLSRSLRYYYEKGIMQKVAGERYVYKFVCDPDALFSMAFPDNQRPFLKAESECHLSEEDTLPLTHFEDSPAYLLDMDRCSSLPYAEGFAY
Sequence of ELF1 (P32519 whole entry): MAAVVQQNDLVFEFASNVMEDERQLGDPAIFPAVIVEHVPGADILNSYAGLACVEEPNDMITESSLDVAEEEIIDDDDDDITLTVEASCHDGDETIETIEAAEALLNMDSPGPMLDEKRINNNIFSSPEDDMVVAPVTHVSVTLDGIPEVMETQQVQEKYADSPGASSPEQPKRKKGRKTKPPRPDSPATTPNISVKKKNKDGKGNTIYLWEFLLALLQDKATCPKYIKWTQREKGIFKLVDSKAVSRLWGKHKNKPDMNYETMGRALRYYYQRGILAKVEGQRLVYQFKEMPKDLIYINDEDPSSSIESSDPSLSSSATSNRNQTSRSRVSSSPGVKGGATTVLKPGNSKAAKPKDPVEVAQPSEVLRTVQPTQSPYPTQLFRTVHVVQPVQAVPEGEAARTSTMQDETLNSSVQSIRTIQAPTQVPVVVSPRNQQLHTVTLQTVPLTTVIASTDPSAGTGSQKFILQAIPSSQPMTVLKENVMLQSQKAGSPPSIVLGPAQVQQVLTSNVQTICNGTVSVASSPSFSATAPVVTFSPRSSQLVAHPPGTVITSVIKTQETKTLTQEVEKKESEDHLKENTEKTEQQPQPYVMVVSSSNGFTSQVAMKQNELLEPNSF
Sequence of SPIB (Q01892 whole entry): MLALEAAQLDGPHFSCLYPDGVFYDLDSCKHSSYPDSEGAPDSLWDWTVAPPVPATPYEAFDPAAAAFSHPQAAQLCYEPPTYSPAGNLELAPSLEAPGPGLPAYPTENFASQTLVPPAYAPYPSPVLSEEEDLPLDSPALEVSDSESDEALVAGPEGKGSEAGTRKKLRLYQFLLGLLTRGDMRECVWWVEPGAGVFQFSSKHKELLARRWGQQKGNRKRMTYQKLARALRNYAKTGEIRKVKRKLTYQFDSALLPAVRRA
Sequence of HSF1 (Q00613 whole entry): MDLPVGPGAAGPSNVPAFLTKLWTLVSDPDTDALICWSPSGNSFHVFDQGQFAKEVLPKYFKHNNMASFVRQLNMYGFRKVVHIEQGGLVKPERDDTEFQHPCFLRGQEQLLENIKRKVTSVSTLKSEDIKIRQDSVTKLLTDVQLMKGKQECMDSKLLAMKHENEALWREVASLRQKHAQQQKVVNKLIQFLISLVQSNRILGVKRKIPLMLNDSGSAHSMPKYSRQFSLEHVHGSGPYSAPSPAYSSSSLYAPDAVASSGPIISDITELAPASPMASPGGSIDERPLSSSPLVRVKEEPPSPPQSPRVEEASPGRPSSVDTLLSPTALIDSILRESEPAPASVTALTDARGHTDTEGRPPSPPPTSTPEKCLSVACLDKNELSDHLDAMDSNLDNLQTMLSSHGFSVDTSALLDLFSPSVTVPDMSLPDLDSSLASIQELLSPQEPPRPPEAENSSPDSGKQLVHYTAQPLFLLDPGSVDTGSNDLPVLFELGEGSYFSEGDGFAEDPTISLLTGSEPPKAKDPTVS
Sequence of ELF4 (Q99607 whole entry): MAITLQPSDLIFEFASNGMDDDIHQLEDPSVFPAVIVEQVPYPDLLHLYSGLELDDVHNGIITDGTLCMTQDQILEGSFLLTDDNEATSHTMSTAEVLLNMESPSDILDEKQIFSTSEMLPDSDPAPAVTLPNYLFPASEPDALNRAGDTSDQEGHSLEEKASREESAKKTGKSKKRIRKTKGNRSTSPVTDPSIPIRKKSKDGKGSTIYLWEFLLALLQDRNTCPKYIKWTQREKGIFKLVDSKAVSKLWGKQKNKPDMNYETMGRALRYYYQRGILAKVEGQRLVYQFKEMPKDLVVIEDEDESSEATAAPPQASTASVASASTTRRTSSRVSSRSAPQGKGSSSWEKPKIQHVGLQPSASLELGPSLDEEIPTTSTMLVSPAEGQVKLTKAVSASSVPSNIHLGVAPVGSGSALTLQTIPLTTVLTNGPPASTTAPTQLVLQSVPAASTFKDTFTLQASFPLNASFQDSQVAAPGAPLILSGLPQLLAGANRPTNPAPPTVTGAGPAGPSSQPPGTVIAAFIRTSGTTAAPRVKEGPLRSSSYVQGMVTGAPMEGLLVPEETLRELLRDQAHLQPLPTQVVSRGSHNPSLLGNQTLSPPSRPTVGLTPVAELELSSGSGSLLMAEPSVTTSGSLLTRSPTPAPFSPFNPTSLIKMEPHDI
Sequence of ETV1 (P50549 whole entry): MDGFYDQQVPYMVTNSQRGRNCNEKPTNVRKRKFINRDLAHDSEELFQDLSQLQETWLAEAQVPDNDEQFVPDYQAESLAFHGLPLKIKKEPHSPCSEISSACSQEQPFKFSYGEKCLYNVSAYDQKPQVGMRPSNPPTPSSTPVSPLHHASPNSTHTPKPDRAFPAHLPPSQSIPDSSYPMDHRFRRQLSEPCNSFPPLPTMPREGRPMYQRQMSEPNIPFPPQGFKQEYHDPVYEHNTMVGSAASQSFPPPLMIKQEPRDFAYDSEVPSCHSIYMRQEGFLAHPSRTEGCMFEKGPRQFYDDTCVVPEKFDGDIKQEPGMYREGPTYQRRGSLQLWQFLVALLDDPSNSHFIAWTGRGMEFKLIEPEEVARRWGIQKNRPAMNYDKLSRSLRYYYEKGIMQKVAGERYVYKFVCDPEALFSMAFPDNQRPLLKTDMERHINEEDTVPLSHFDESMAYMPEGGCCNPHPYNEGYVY

Sequence: GAAGCA
- binding signal (FLI1): 1.23 fold enrichment (6-mer frequency, TF over GST control)
- binding signal (ELK1): 1.35 fold enrichment (6-mer frequency, TF over GST control)
- binding signal (GABPA): 1.3 fold enrichment (6-mer frequency, TF over GST control)
- binding signal (ERG): 1.34 fold enrichment (6-mer frequency, TF over GST control)
- binding signal (ELF1): 1.25 fold enrichment (6-mer frequency, TF over GST control)
- binding signal (EHF): 1.26 fold enrichment (6-mer frequency, TF over GST control)
- binding signal (SPI1): 1.28 fold enrichment (6-mer frequency, TF over GST control)
- binding signal (SPIB): 1.25 fold enrichment (6-mer frequency, TF over GST control)
- binding signal (ELK3): 1.43 fold enrichment (6-mer frequency, TF over GST control)
- binding signal (FEV): 1.29 fold enrichment (6-mer frequency, TF over GST control)
- binding signal (ETV5): 1.41 fold enrichment (6-mer frequency, TF over GST control)
- binding signal (HSF1): 1.06 fold enrichment (6-mer frequency, TF over GST control)
- binding signal (SPIC): 1.19 fold enrichment (6-mer frequency, TF over GST control)
- binding signal (ELF4): 1.27 fold enrichment (6-mer frequency, TF over GST control)
- binding signal (ELK4): 1.2 fold enrichment (6-mer frequency, TF over GST control)
- binding signal (ETV2): 1.37 fold enrichment (6-mer frequency, TF over GST control)
- binding signal (ELF3): 1.27 fold enrichment (6-mer frequency, TF over GST control)
- binding signal (ETV1): 1.41 fold enrichment (6-mer frequency, TF over GST control)
